Assay results reported in PubChem BioAssay AID1259336 (Sattelle Laboratory, UCL Respiratory, Division of Medicine, …, 2017).
A number with no mark means an inactive call. The source made the active and inactive calls. Cut-off read from the data, not from the text of the source: active = log2 fold change growth below about -1.8; inactive = the rest.

assay: C. elegans growth inhibition, whole organism, log2 fold change (AID 1259336); settings: anthelmintic screen, hits give low values;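 note: growth scored by imaging after five days at 20 °C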

Row | Structure (SMILES) | log2 fold change growth
1 | CC1(C)OB(O)c2ccc(C3=NO[C@](c4cc(Cl)c(F)c(Cl)c4)(C(F)(F)F)C3)cc21 | -2.88
2 | Cc1nn(Cc2ccccc2)c(Cl)c1C(=O)NC1CCCCCC1 | 0.0333
3 | CCc1nn(C)c(C(=O)NCc2ccc(Oc3ccc(C)cc3)cc2)c1Cl | -10.9 (active)
4 | CC1COC(Cn2cncn2)(c2ccc(Oc3ccc(Cl)cc3)cc2Cl)O1 (centres undefined) | -0.72
5 | CC(C)(C)C(O)C(Oc1ccc(-c2ccccc2)cc1)n1cncn1 (centres undefined) | -0.263
6 | O=C1O[C@@H](CO)CN1c1cc(F)c(C2=CCN(Cc3ccccc3)CC2)c(F)c1 | 0.141
7 | Cc1cc(C2=NO[C@](c3cc(Cl)c(F)c(Cl)c3)(C(F)(F)F)C2)ccc1C(=O)NCc1ccc2c(c1)C(C)(C)OB2O | -0.268
8 | Cc1nn(C)c(C)c1NS(=O)(=O)c1c(Cl)cc(-c2ccnc(N3CCNCC3)c2)cc1Cl | -0.0922
9 | O=C1O[C@@H](COc2ccon2)CN1c1cc(F)c(C2=CCN(Cc3ccccc3)CC2)c(F)c1 | 0.114
10 | CO/N=C(/C(=O)OC)c1ccccc1CO/N=C(/C)c1cccc(C(F)(F)F)c1 | -0.187
11 | CO/C=C(\C(=O)OC)c1ccccc1Oc1cc(Oc2ccccc2C#N)ncn1 | -0.352
12 | Cc1cccc(C(=O)Nc2ccnc(N(C)C3CCN(CC(C)C)CC3)c2)c1 | 0.418
13 | CO[C@@H]1CN(c2ccc(C#CC3(O)CN4CCC3CC4)c(Cc3ccccc3)n2)C[C@H]1O (some centres undefined) | -0.086
14 | Nc1c2c(nc3sc4c(c13)CCCC4)CCCC2 | -0.177
